In PubChem BioAssay (NCI) one finds growth data, which are given here for 13 molecules.

This is part of a sample that, as a whole, favours compounds with a hit. Of some 83,000 tested, about 20% had one in any assay.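 Cells were grown in 96-well plates and exposed to the test compound at a single concentration for 48 hours; results are reported as percent growth, with values below 10 considered active.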 A number with no mark means an inactive call. Active and inactive are the calls of the source.

Test systems include DU-145 prostate; K-562 leukemia; MALME-3M melanoma; MDA-MB-231 breast; RXF 393 renal; SF-268 CNS; SF-295 CNS; SF-539 CNS; UACC-257 melanoma; M14 melanoma.
What all share (assay): NCI-60 one-dose screen, 48 h (100 = growth as untreated, 0 = no growth, -100 = all killed)
What all share (conditions): 10 µM unless noted

Take `Clc1ccc(I)c2ccccc12`: the growth in the experiment with DU-145 prostate was 111%; in the experiment with K-562 leukemia it was 102%; in the experiment with MALME-3M melanoma, 97.6%; in the experiment with MDA-MB-231 breast, 110%; in the experiment on RXF 393 renal it was 113%; in the experiment with SF-268 CNS it was 101%. Further, the growth in the experiment on SF-295 CNS is 102%; in the experiment on SF-539 CNS, 105%; with UACC-257 melanoma it was 101%; in the experiment on M14 melanoma, 101%.

`C=CCNC(=S)NNc1ccc([N+](=O)[O-])cn1`: the growth in the experiment on DU-145 prostate is 104%; in the experiment with K-562 leukemia, 94.3%; with MALME-3M melanoma, 79.6%; in the experiment with MDA-MB-231 breast it was 89.7%; in the experiment with RXF 393 renal it was 104%; in the experiment on SF-268 CNS, 97.7%. For the same molecule, the growth in the experiment with SF-295 CNS was 96.9%; in the experiment with SF-539 CNS it was 104%; in the experiment on UACC-257 melanoma, 97.9%; in the experiment with M14 melanoma it was 96%.

With `COc1nc(OC)nc(-c2cc(C(=O)c3ccc(Br)cc3)n3cc(C)cc(C)c23)n1`, the growth with DU-145 prostate was 76.3%; with K-562 leukemia it was 91.1%; in the experiment on MALME-3M melanoma, 54.1%; in the experiment with MDA-MB-231 breast, 49.8%; in the experiment with RXF 393 renal, 11.9%; with SF-268 CNS, 55.4%. For the same molecule, the growth in the experiment on SF-295 CNS is 48.7%; with SF-539 CNS, 26.2%; with UACC-257 melanoma it was 94.8%; in the experiment on M14 melanoma it was 90.3%.

On to `C=CCC(CCC(CC=C)C(=O)OCC)C(=O)OCC` (stereo not given), for which the growth is 110% in the experiment with DU-145 prostate; 108% with K-562 leukemia; 96.2% in the experiment with MALME-3M melanoma; 107% in the experiment on MDA-MB-231 breast; 108% with RXF 393 renal; 105% in the experiment with SF-268 CNS. In addition, the growth with SF-295 CNS is 91.9%; in the experiment on SF-539 CNS, 105%; with UACC-257 melanoma it was 113%; with M14 melanoma, 102%.

For `CCOC(=O)c1c(C)oc2ncnc(Nc3ccc(C(=O)NCCc4ccccc4)cc3)c12`, the growth in the experiment with DU-145 prostate is 82.1%; with K-562 leukemia, 89%; in the experiment with MALME-3M melanoma it was 89.5%; with MDA-MB-231 breast, 85.7%; in the experiment on RXF 393 renal, 71.8%; in the experiment on SF-268 CNS, 74.1%. Further, the growth in the experiment with SF-295 CNS was 90.4%; in the experiment on SF-539 CNS, 58.9%; with UACC-257 melanoma, 79.7%; in the experiment with M14 melanoma, 81.3%.

In the case of `COc1cc(N2C(=O)C=CC2=O)ccc1N1C(=O)C=CC1=O`, the growth with DU-145 prostate is 114%; in the experiment with K-562 leukemia, 64.5%; in the experiment on MALME-3M melanoma it was 97.3%; in the experiment with MDA-MB-231 breast it was 116%; with RXF 393 renal, 110%; in the experiment on SF-268 CNS it was 105%. The growth is 99.9% in the experiment with SF-295 CNS, 101% in the experiment on SF-539 CNS, 104% with UACC-257 melanoma and 103% in the experiment with M14 melanoma.

With `Oc1ccccc1/C=N/N=C\c1ccccc1Cl`, the growth in the experiment on DU-145 prostate was 99.5%; in the experiment with K-562 leukemia, 77.1%; in the experiment on MALME-3M melanoma it was 103%; in the experiment on MDA-MB-231 breast it was 72.6%; in the experiment with RXF 393 renal, 97.3%; in the experiment on SF-268 CNS, 91.9%. Further, the growth is 98.7% in the experiment on SF-295 CNS, 105% in the experiment with SF-539 CNS, 104% in the experiment with UACC-257 melanoma and 91% in the experiment on M14 melanoma.

Take `CC(=O)Nc1nc(C)c(C(=O)N/N=C/N2CCCCC2)s1`: the growth was 137% with DU-145 prostate; 137% with K-562 leukemia; 119% in the experiment on MALME-3M melanoma; 111% in the experiment on MDA-MB-231 breast; 112% in the experiment with RXF 393 renal; 111% with SF-268 CNS. In addition, the growth in the experiment with SF-295 CNS was 127%; in the experiment on SF-539 CNS, 99.3%; in the experiment on UACC-257 melanoma it was 120%; in the experiment on M14 melanoma, 111%.

`CC(C)(C)c1ccc(OCCOC(=O)CBr)cc1`: the growth was 109% in the experiment with DU-145 prostate; 82.8% in the experiment on K-562 leukemia; 107% in the experiment on MALME-3M melanoma; 88% with MDA-MB-231 breast; 78.5% in the experiment on RXF 393 renal; 96.3% in the experiment with SF-268 CNS. The growth with SF-295 CNS was 116%; in the experiment on SF-539 CNS it was 100%; with UACC-257 melanoma, 106%; in the experiment with M14 melanoma, 95.8%.

With `O=C(/C=C\c1ccccc1Cl)c1ccccc1`, the growth in the experiment on DU-145 prostate was 101%; in the experiment on K-562 leukemia, 102%; in the experiment with MALME-3M melanoma it was 98.9%; in the experiment on MDA-MB-231 breast it was 91.7%; in the experiment with RXF 393 renal, 89.7%; in the experiment on SF-268 CNS, 93.4%. The growth in the experiment on SF-295 CNS was 75.2%; in the experiment on SF-539 CNS it was 103%; with UACC-257 melanoma, 119%; in the experiment with M14 melanoma, 101%.

For `CC([C@H]1CCC2C3CCC4C[C@@H](N)CC[C@]4(C)C3CC[C@@]21C)N(C)C` (stereo not given in full), the growth was 88.7% in the experiment with DU-145 prostate; 21.2% in the experiment with K-562 leukemia; 5.88% (active) in the experiment on MALME-3M melanoma; 58% in the experiment with MDA-MB-231 breast; 24.3% in the experiment with RXF 393 renal; 37.1% in the experiment on SF-268 CNS. The growth in the experiment on SF-295 CNS is 76.6%; in the experiment on SF-539 CNS it was 13.1%; in the experiment with UACC-257 melanoma, -7.66% (active); in the experiment with M14 melanoma, -6.67% (active).

Consider `C=CC1CN2CCC1CC2C(O)c1ccnc2ccc(OC)cc12` (stereo not given), for which the growth in the experiment with DU-145 prostate was 127%; in the experiment with K-562 leukemia, 106%; with MALME-3M melanoma, 95.6%; with MDA-MB-231 breast, 96.7%; with RXF 393 renal it was 97%; with SF-268 CNS, 103%. The growth in the experiment on SF-295 CNS was 91.6%; in the experiment with SF-539 CNS it was 98.3%; in the experiment with UACC-257 melanoma it was 106%; with M14 melanoma it was 98.9%.

As to `CC(C)(C)c1ccc([I+]c2ccc(C(C)(C)C)cc2)cc1`, the growth in the experiment on DU-145 prostate is -89.1% (active); with K-562 leukemia, 1.42% (active); in the experiment with MALME-3M melanoma it was -61.2% (active); in the experiment with MDA-MB-231 breast it was -30.3% (active); in the experiment with RXF 393 renal, 0.632% (active); in the experiment with SF-268 CNS, 1.36% (active). The growth was 23.7% in the experiment with SF-295 CNS, 21.2% with SF-539 CNS, 1.08% (active) in the experiment on UACC-257 melanoma and 2.73% (active) in the experiment on M14 melanoma.
